Results filed as inconclusive are left out. Activity calls are given as the source filed them. Calls follow the shape of the dose curve; as a rule, active = well fitted curve in the direction sought with a large enough effect; inconclusive = small, poorly fitted or top-dose-only effect, or another doubt; inactive = no such curve, though single readings can be large; an effect the other way counts as inactive or inconclusive.
How the values were obtained:
[1] = target: Glutaminase kidney isoform, mitochondrial (Homo sapiens) (UniProt O94925); experiment: qHTS for Inhibitors of Glutaminase (GLS): LOPAC Validation (AID 624146); also: nearly all actives have a fitted effect of over 60% in size; also: potency is read from the fitted curve at half-maximal effect
Method in brief: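 hKGA; 45 mM KH2PO4 pH 8.2 + 0.02% Tween-20; cpd via pin tool; 1 mM Gln soln; GluOx/HRP/Amplex Red; RT 30 min; fluor. t0 & final.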

[2] = qHTS of Trypanosoma Brucei Inhibitors: LOPAC Validation (AID 624147)
Method in brief: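 Glycolytic pyruvate kinase of T. brucei was incubated with substrate, test compound and 130 uM ADP for 45 minutes at room temperature. Luminescent Kinase-Glo Plus signal was measured after 10 minutes.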

[3] = target: Glucagon-like peptide 1 receptor (Homo sapiens) (UniProt P43220); experiment: qHTS of GLP-1 Receptor Agonists: LOPAC Validation (AID 624148);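 also: higher luminescence signal means agonism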
Method in brief: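 HEK293 cells stably co-expressing GLP-1R and a cAMP-responsive luciferase reporter, plated 12 hours before compound, then incubated 4-6 hr at 37 deg C. Luminescence read 12 min after detection reagent.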

[4] = qHTS of Nrf2 Activators: LOPAC Validation (AID 624149)
Method in brief: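 ARE reporter activation measured in AREc32 firefly luciferase cells after 24 hr compound exposure; Steady-Glo luminescence.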

[5] = HTS Assay for Allosteric Antagonists of the Human D2 Dopamine Receptor: Hit Validation in HTRF (AID 624455);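 also: stable D1 dopamine receptor cell line scored for blocking the D1 response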
Method in brief: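 Signal from an HTRF read-out in D1-expressing stable cells gave hit activity as inhibition of the D1 response.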

[6] = target: Arylsulfatase A (Homo sapiens) (UniProt P15289); experiment: qHTS screen for enhancers of Arylsulfatase A (ASA1): LOPAC Validation Assay (AID 720538)
Method in brief: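 Cell-based enhancement test: residual ASA activity in SV40-transformed I179S patient fibroblasts is measured by pNCS turnover (0.5mM final, 14h, room temperature) following 48h compound incubation; higher fluorescence indicates activation.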

Measured: Potency

Glucagon-like peptide 1 receptor (Homo sapiens), sequence (P43220 whole entry, looked up): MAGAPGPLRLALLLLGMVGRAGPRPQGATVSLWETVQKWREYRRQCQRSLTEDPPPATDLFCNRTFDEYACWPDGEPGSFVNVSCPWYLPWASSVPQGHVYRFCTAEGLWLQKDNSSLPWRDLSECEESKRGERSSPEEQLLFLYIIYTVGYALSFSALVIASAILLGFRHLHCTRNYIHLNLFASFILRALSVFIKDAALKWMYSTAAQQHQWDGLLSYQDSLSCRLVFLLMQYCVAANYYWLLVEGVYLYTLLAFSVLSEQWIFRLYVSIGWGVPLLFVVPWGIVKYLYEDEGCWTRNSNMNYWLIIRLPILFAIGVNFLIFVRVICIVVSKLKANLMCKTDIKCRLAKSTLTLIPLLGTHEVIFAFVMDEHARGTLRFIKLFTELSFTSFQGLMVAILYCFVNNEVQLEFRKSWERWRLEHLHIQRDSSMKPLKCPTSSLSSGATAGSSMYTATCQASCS
Glutaminase kidney isoform, mitochondrial (Homo sapiens), sequence (O94925 whole entry, looked up, canonical isoform): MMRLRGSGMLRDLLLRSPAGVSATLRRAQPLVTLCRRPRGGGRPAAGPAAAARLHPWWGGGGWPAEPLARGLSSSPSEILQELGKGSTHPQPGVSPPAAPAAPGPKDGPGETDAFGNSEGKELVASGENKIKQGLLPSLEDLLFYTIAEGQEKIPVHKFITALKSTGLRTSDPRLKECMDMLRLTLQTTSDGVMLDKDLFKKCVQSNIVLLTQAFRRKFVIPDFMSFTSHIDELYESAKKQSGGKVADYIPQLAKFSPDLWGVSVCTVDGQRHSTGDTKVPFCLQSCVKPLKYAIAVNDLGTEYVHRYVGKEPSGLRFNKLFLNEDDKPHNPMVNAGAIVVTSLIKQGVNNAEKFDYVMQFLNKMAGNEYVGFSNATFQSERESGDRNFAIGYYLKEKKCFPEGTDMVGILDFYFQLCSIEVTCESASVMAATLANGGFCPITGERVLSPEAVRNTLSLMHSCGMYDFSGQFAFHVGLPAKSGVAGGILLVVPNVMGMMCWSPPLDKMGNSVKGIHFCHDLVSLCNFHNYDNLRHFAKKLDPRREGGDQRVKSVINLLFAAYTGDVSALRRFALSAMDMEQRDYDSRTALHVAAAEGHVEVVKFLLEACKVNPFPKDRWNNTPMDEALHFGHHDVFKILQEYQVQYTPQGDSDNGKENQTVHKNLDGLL
Arylsulfatase A (Homo sapiens), sequence (P15289 whole entry, looked up): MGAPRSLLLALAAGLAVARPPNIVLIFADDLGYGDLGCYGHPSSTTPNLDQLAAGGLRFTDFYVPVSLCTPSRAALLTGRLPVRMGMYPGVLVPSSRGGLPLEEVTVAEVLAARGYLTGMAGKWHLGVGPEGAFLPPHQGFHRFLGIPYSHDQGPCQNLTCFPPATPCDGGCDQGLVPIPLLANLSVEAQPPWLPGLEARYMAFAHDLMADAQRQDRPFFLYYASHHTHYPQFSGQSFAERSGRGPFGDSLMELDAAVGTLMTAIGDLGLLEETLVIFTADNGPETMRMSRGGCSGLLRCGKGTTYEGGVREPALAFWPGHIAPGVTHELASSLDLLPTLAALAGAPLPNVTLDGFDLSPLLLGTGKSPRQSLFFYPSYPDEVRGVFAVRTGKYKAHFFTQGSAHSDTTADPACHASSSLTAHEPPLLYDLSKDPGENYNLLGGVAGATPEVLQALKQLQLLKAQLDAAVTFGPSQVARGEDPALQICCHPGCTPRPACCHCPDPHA

NC(=O)c1ccc(OCC(O)CN2CC=C(c3ccc(F)cc3)CC2)cc1 (stereo not given)
inactive: all assays above

OCc1cnc[nH]1
inactive: all assays above

CN1C2CCC1CC(OC(c1ccccc1)c1ccccc1N)C2 (stereo not given)
inactive: all assays above

C[C@H](Cc1ccc2c(c1)OC(C(=O)O)(C(=O)O)O2)NC[C@H](O)c1cccc(Cl)c1
inactive: all assays above

CO[C@H]1CC=C2CCN3CCC4=C(CC(=O)OC4)[C@]23C1
inactive: all assays above

CP(=O)(O)C1=CCNCC1
inactive: all assays above

CC(C)(O)[C@@H]1C2OC(=O)[C@@H]1[C@]1(O)C[C@H]3O[C@]34C(=O)O[C@H]2[C@]14C (tested in a mixture with another compound)
inactive: all assays above

CC1(C(=O)O)C2CCC(O2)C1(C)C(=O)O (stereo not given)
inactive: all assays above

C[C@]12Cc3cn4c(nc3C=C1CCC1C2CC[C@@]2(C)[C@H]1CC[C@@]2(O)C#N)nc1ccccc14 (stereo not given in full)
inactive: all assays above

CN(C(=O)Cc1ccc(Cl)c(Cl)c1)C(CN1CCCC1)c1cccc(OCC(=O)O)c1 (stereo not given)
inactive: all assays above

CN1CCC(c2c[nH]c3ccc(O)cc23)CC1
active: [1] 1260 nM
inactive: all other assays above

C/C(O)=C(\C#N)C(=O)Nc1cc(Br)ccc1Br
inactive: all assays above

CCCN(CCC)CCc1c[nH]c2ccc(C(N)=O)cc12
inactive: all assays above

CCS(=O)(=O)Nc1cccc(C(=C2CCCCC2)c2cnc[nH]2)c1
inactive: all assays above

CN1CC[C@@]2(C)c3cc(OC(=O)Nc4ccccc4)ccc3N(C)[C@@H]12
active: [1] 1120 nM
inactive: all other assays above

CCCN(CCC)C1Cc2cc(OC)c(OC)cc2C1
inactive: all assays above

C[N+](C)(C)CC#CCOC(=O)Nc1cccc(Cl)c1
inactive: all assays above

c1ccc2c(c1)[I+]c1ccccc1-2
inactive: all assays above

C=CCN1CC[C@]23c4c5ccc(O)c4O[C@@H]2/C(=N/N=C2\CC[C@@]4(O)C6Cc7ccc(O)c8c7[C@@]4(CCN6CC=C)[C@@H]2O8)CC[C@@]3(O)C1C5
active: [1] 2000 nM
inactive: all other assays above

COc1ccc2c(c1)/C(=C/c1cnc[nH]1)C(=O)N2
inactive: all assays above

COc1ccc2c(c1O)-c1cccc3c1[C@@H](C2)N(C)CC3
active: [1] 3550 nM
inactive: all other assays above

CCN1C[C@@]2(COC)C3[C@@H](OC)C4[C@@H]1C3([C@@H]1C[C@]3(O)[C@H](OC(=O)c5ccccc5)[C@@H]1[C@]4(OC(C)=O)[C@@H](O)[C@@H]3OC)[C@H](OC)C[C@H]2O
inactive: all assays above

C#CCN[C@H](C)Cc1ccccc1
inactive: all assays above

C[N+]1(C)CCc2cc3c(cc2[C@H]1[C@@H]1OC(=O)c2c1ccc1c2OCO1)OCO3
inactive: all assays above

NC(C(=O)O)c1cc(=O)[nH]o1 (stereo not given)
inactive: all assays above

CCCN1CCC[C@@H](c2cccc(O)c2)C1
not listed: [5]
inactive: all other assays above

Clc1cc(I)cc(Cl)c1NC1=NCCN1
not listed: [5]
inactive: all other assays above
